PubChem BioAssay (Tox21)
Inconclusive results are not listed. A number with no mark means an inactive call. The source made the active and inactive calls. The call rests on the fitted dose curve; in most records, active means well fitted cell-killing curve with a large enough effect in the repeat runs; inconclusive means weak or mixed curves, or effect the other way; inactive means flat fitted curve, though single readings scatter.

test: cAMP Responsive Elements (CRE) small molecule antagonists, cell-based qHTS assay: qHTS cell viability counter screen (AID 2060913); details: CRE-bla HEK293T viability, CellTiter-Glo luminescence, 5 h; series mostly up to 92.4 µM; viability change, negative = cytotoxic: at the top concentration; further: nearly all actives have a fitted effect of over 40% in size
How it was run: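 CRE-bla HEK293T cells (2,000/well, 18 h) given compound plus NKH477 0.25 uM final for 3 h at 37C; viability counter-screen by CellTiter-Glo luminescence in same wells after 30 min.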
On the % scale 0 is the no-effect control and ±100 the full control effect.

SMILES	viability change, negative = cytotoxic	Potency
COc1ccc(C(=O)NCc2ccc(OCCN(C)C)cc2)cc1OC	3.79% [at 42.5 µM]	–
ONc1ccccc1	5.73%	–
CCC(C)CCCC(C)(C)O (stereo unspecified)	-0.14%	–
CCO[Si](CCCN=C=O)(OCC)OCC	13.3%	–
C#CCN(C)Cc1ccccc1	–	inactive
O=C(CCCN1CC=C(n2c(=O)[nH]c3ccccc32)CC1)c1ccc(F)cc1	0.548% [at 42.5 µM]	–
C/C(=N\[Si](C)(C)C)O[Si](C)(C)C	-3.65%	–
COc1cc(C)c(Cc2cnc(N)nc2N)cc1OC	2.14% [at 42.5 µM]	–
CN(C)CCCOc1nn(Cc2ccccc2)c2ccccc12	-1.48% [at 42.5 µM]	–
CCC(C)c1nccnc1OC (stereo unspecified)	10%	–
CCC(C)(CCC(C)C)C(=O)[O][Sn]([CH3])([CH3])[O]C(=O)C(C)(CC)CCC(C)C (stereo unspecified)	-2.88%	–
CC(=O)OCC=C(C)C	-0.198% [at 42.5 µM]	–
O=C1CCCc2c(O)cccc21	3.36% [at 42.5 µM]	–
CCC(O)OCCCOC (stereo unspecified)	–	inactive
O=C(Oc1ccccc1)Oc1ccccc1	-10.4%	–
CO[C@@]12[C@H](COC(N)=O)C3=C(C(=O)C(C)=C(N)C3=O)N1C[C@@H]1N[C@@H]12	0.321% [at 42.5 µM]	–
C/C=C/c1ccc(OCC)c(O)c1	–	inactive
Cn1c([N+](=O)[O-])cnc1COC(N)=O	–	inactive
CCC(C)C(C)=O (stereo unspecified)	11.4%	–
CCN(CC)CCOC(=O)C(c1ccccc1)c1ccccc1	3.32% [at 42.5 µM]	–
CC1=CCCC(C)(C)C12CCC(C)O2 (stereo unspecified)	1.95%	–
CC1=NS(=O)(=O)c2cc(Cl)ccc2N1	8.19% [at 42.5 µM]	–
Cc1cccc2nccnc12	-2.62%	–
CCCCCC/C=C/C=O	1.14%	–
O=C(OCCOCCO)c1ccccc1Nc1cccc(C(F)(F)F)c1	1.67% [at 42.5 µM]	–
CC(CC1c2ccccc2CCc2ccccc21)CN(C)C (stereo unspecified)	-0.565% [at 42.5 µM]	–
